Shown are actives, neighbours in structure and some others; about 22% of the full set was active somewhere.
Shiga inhibitor = inhibitors of Shiga toxin in Vero cells; Vero cells, Shiga toxin protein synthesis inhibition reporter; inhibition, % at 38.7 µM; hit rate 9.2% among 290,000; in the data active means inhibition mostly above about 28%, no sharp cut-off; inactive means mostly below about 43%
LmPK inhibitor = LmPK (Leishmania mexicana) enzyme inhibition; AID 1721; hit rate 0.37% among 290,000; purified LmPK, Kinase-Glo ATP luminescence, 1 h; Q27686; Potency, µM (titrated, usually from 57.5 µM), usual class: inhibitors
Target sequence (Q27686 whole entry, looked up): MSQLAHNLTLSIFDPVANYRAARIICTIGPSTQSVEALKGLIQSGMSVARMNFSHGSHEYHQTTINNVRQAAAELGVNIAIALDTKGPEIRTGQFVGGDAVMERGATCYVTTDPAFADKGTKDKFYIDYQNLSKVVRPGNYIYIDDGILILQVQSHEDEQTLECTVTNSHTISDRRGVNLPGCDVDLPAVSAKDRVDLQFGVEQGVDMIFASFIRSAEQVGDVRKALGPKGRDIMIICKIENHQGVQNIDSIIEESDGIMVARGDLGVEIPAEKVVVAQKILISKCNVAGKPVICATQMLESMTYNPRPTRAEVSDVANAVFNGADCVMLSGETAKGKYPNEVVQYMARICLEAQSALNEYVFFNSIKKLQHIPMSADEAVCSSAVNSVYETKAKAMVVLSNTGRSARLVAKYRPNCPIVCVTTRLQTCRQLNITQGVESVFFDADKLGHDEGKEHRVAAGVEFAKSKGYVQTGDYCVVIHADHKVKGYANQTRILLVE
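ATP generated from ADP (0.1 mM) and PEP (0.5 mM) by 0.1 nM LmPK over 1 h at room temperature (pH 7.2 imidazole buffer) was detected by coupled luciferase luminescence. Values were normalized to uninhibited and no-enzyme wells.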
Pf growth 48h = P. falciparum growth inhibition at 48 hours (one generation). P. falciparum luciferase growth in erythrocytes, 48 h. Potency, µM (doses to about 28.7 µM), hits mostly inhibitors. hit rate 5.9% among 310,000. AID 504832
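Luciferase-expressing P. falciparum in infected erythrocytes (2% hematocrit, 0.1% parasitemia final) in RPMI 1640/0.5% Albumax were exposed to compound for 48 hours at 37 C, 5% CO2; growth read as luminescence.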
Cycloheximide cs = counter-screen for Shiga toxin inhibitors: cycloheximide protein synthesis inhibition. cell reporter, cycloheximide protein synthesis inhibition counterscreen. max response, %. hit rate 12% among 300,000; in the data active means max response mostly above about 13%, no sharp cut-off; inactive means mostly below about 14%; further: read at 38.3 µM for the half of the compounds with a filed dose
Pf growth 96h = P. falciparum growth inhibition at 96 hour, primary screen for plastid delayed-death inhibitors; P. falciparum luciferase reporter growth, 96 h; Potency, µM (series often up to 28.7 µM), hits mostly inhibitors; hit rate 6.9% among 320,000
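96 h incubation, 37 C, 5% CO2, of luciferase-reporter P. falciparum-infected RBCs (2% hematocrit, 0.05% parasitemia final) with test compounds; endpoint luminescence.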
Each line names hits and unclear results; the compound was inactive in the other large screens. Unless noted, the call rests on the fitted dose curve; in most records, active means well fitted inhibition curve with a large enough effect; inconclusive means small, poorly fitted or top-dose-only effect, or another doubt; inactive means no such curve, though single readings can be large or run the other way.

O=C(NCc1ccccc1)C1=C[C@H](c2csc3ccccc23)C[C@H](OCc2ccc(CO)cc2)O1	Pf growth 48h 9.28µM, Pf growth 96h 13.1µM
O=C(O)c1cccc(NC(=S)N/N=C/c2cccc(O)c2)c1	none
N#Cc1c(SCC(N)=O)nsc1SCc1ccc(Cl)cc1	Pf growth 48h inconclusive
N#Cc1ccc(CSc2nnc(-c3cccc(S(=O)(=O)N4CCCCC4)c3)o2)cc1	Pf growth 48h 13µM, Pf growth 96h inconclusive
Cc1ccc(NC(=O)CNC2CCCCC2)cc1Cl	Pf growth 48h inconclusive, Pf growth 96h 0.738µM
Cc1ccc(N2CC(C(=O)N3CCC(c4nc5ccccc5[nH]4)CC3)CC2=O)cc1C (stereo not drawn)	Pf growth 48h inconclusive, Pf growth 96h 10µM (no result: Shiga inhibitor, LmPK inhibitor, Cycloheximide cs)
O=C(NCCc1c[nH]c2ccccc12)c1cc2sccc2n1Cc1ccccc1	none (no result: Pf growth 48h)
CC(C)OC(=O)C(C(=O)OC(C)C)=C1SC=CS1	none (no result: Shiga inhibitor, LmPK inhibitor, Cycloheximide cs)
O=C(NC1CCN(S(=O)(=O)c2ccccc2)CC1)c1ccc(F)cc1	Pf growth 96h inconclusive
COc1ccc(/C(C)=N/NC(=O)CNC(=O)c2ccco2)c(OC)c1	none
CCC(NC(=O)CCCc1ccccc1)c1ccccc1 (stereo not drawn)	Pf growth 96h inconclusive
CCN1CCN(c2ccc(S(=O)(=O)N3CCCCC3)cc2NC(=O)Cc2c(F)cccc2Cl)CC1	Pf growth 48h inconclusive, Pf growth 96h 13.1µM
Fc1ccc(NC(=S)Nc2cccnc2)cc1Cl	Pf growth 48h 14.7µM, Pf growth 96h inconclusive
O=C(c1ccccc1)c1ccc2ccccc2n1	Cycloheximide cs 38.9 (no result: Pf growth 48h)
O=C(Nc1ccc2nc(-c3ccco3)[nH]c2c1)c1cccs1	Shiga inhibitor 66, Cycloheximide cs 46, Pf growth 96h inconclusive
O=C1NC(=O)C(=Cc2ccc(N3CCOCC3)cc2)C(=O)N1	Pf growth 48h inconclusive
CCn1nc(C)c(CN2CCC(n3nccc3NC(=O)CCCc3ccccc3)CC2)c1C	none
O=C(NCc1ccccn1)C(=O)Nc1ccccc1	Shiga inhibitor 67, Cycloheximide cs 23
Cc1c(NC(=O)c2cccs2)cccc1-c1nc2ccccc2s1	none
CC1(C)CC(=O)c2cnc(NC(=O)CSc3nc4ccccc4o3)nc2C1	Cycloheximide cs 15.9
COc1cccc(CN2CCC(n3nccc3NC(=O)CCOc3ccccc3)CC2)c1	Pf growth 48h inconclusive, Pf growth 96h 3.29µM
COc1ccc(N2CCN(CCCNC(=O)C(=O)c3c[nH]c4ccccc34)CC2)cc1	Pf growth 48h 3.7µM, Pf growth 96h 2.1µM
CC(C)(C)n1nnnc1C(c1cccs1)N(Cc1cccnc1)Cc1ccco1 (stereo not drawn)	Pf growth 48h 10µM, Pf growth 96h 7.4µM
O=C(Nc1nncs1)c1cc(S(=O)(=O)N2CCCCC2)ccc1Cl	none
S=C(Nc1ccccc1)Nc1ccccc1Br	none
CCC(=O)Nc1nc2ccc(NC(=O)c3cc(OC)c(OC)c(OC)c3)cc2s1	Pf growth 48h inconclusive
Cn1nc(-c2ccc(C(=O)NC3CCCCC3)cc2)c2ccccc2c1=O	Pf growth 48h 5.2µM
C=CCOc1ccc(C(=O)Nc2ccc(OCC)cc2)cc1	Pf growth 96h 4.15µM
Cc1ccc(NC2CC(=O)N(c3ccc(N4CCCCC4)cc3)C2=O)cc1 (stereo not drawn)	Pf growth 96h 1.65µM
c1ccc(Nc2nnc(SCc3cccc4ccccc34)s2)cc1	Pf growth 96h 8.3µM (no result: Pf growth 48h)
O=c1[nH]c(SCc2ccccc2Cl)nc2c1CCC2	none
Cc1ccc(/C=C2\CCC(C3CCCC3)C2=O)cc1 (stereo not drawn)	Shiga inhibitor 61, Cycloheximide cs 56
COc1ccccc1/C=C1\N=C(C(C)(C)C)OC1=O	none

High-throughput results: PubChem, National Center for Advancing Translational Sciences (NCATS)
